According to PubChem BioAssay (EPA / NIEHS):
Calls of active or inactive are those of the source. Rule for the calls: active = hit-call score of the fitted dose curve at least 0.9, where 1 is the maximum; inactive = score below 0.9.

Assays:
Details in all cases: mRNA level, 48 h; actives raise or lower the signal
[1] = read-out: MicroRNA 122 (MIR122), gene 406906; experiment: LTEA_HepaRG_MIR122: Life Technologies and Expression Analysis (LTEA) Assay for MicroRNA 122 (MIR122) using HepaRG (AID 2283516); note: the transcript read is the microRNA miR-122
How it was run: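 Differentiated human HepaRG cells in serum-free induction medium exposed 48 h to 8 half-log concentrations from 100 uM in 0.5% DMSO, duplicate. MIR122 quantified by Fluidigm TaqMan qRT-PCR, normalised to ACTB, GAPDH, POLR2A; fold change fitted bidirectionally versus DMSO.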

[2] = read-out: matrix metalloproteinase-10 (MMP10), MMP10 (gene 4319); experiment: LTEA_HepaRG_MMP10: Life Technologies and Expression Analysis (LTEA) Assay for matrix metalloproteinase-10 (MMP10) using HepaRG (AID 2283517)
How it was run: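 HepaRG, collagen I, ~100,000 cells/well; serum-free induction medium; 48 h exposure, duplicate, 8-pt half-log to 100 uM, 0.5% DMSO. Readout: TaqMan qRT-PCR, normalized to ACTB/GAPDH/POLR2A; bidirectional fit vs DMSO.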

MYC, MYC (gene 4609) = experiment: LTEA_HepaRG_MYC: Life Technologies and Expression Analysis (LTEA) Assay for MYC using HepaRG (AID 2283518)
How it was run: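 Expression changes were scored by TaqMan qRT-PCR with ACTB, GAPDH and POLR2A normalization. Cultures in serum-free induction medium received duplicate 8-point concentration series, highest 100 uM, for 48 h; DMSO (0.5%) served as baseline.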

[3] = read-out: matrix metalloproteinase-3 (MMP3), MMP3 (gene 4314); experiment: LTEA_HepaRG_MMP3: Life Technologies and Expression Analysis (LTEA) Assay for matrix metalloproteinase-3 (MMP3) using HepaRG (AID 2283519)
How it was run: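 Differentiated human HepaRG cells, plated 48 h on collagen I, were exposed in duplicate for 48 h in serum-free induction medium to eight half-log concentrations up to 100 uM in 0.5% DMSO. MMP3 mRNA was quantified by TaqMan qRT-PCR, normalised to ACTB, GAPDH and POLR2A.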

[4] = read-out: Paternally Expressed 10 (PEG10), PEG10 (gene 23089); experiment: LTEA_HepaRG_PEG10: Life Technologies and Expression Analysis (LTEA) Assay for Paternally Expressed 10 (PEG10) using HepaRG (AID 2283520)
How it was run: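 Differentiated HepaRG cells exposed 48 h in serum-free induction medium to eight half-log concentrations topping at 100 uM, 0.5% DMSO, in duplicate. PEG10 mRNA quantified by TaqMan qRT-PCR, normalized to ACTB, GAPDH and POLR2A; bidirectional fit versus DMSO.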

[5] = read-out: Nuclear factor NF-kappa-B p105 subunit (Homo sapiens) (UniProt P19838); experiment: LTEA_HepaRG_NFKB1: Life Technologies and Expression Analysis (LTEA) Assay for Nuclear Factor Kappa B Subunit 1 (NFKB1) using HepaRG (AID 2283521);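 note: TaqMan qRT-PCR transcript normalised to ACTB GAPDH and POLR2A housekeeping genes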
How it was run: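 Differentiated human HepaRG cells were exposed for 48 h in serum-free induction medium to eight concentrations (top 100 uM, half-log steps, 0.5% DMSO), in duplicate. NFKB1 mRNA was measured by TaqMan qRT-PCR, normalized to ACTB/GAPDH/POLR2A, and fitted bidirectionally against DMSO.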

[6] = read-out: Protein phosphatase 2A (PPP2R4), PTPA (gene 5524); experiment: LTEA_HepaRG_PPP2R4: Life Technologies and Expression Analysis (LTEA) Assay for Protein phosphatase 2A (PPP2R4) using HepaRG (AID 2283522)
How it was run: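 Differentiated human HepaRG cells in serum-free induction medium were exposed 48 h to 8 concentrations (top 100 µM, half-log steps, duplicate) in 0.5% DMSO. PPP2R4 mRNA was measured by TaqMan qRT-PCR, normalised to ACTB, GAPDH and POLR2A, and fitted bidirectionally versus DMSO.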

[7] = read-out: Phosphatase and tensin (PTEN), PTEN (gene 5728); experiment: LTEA_HepaRG_PTEN: Life Technologies and Expression Analysis (LTEA) Assay for Phosphatase and tensin (PTEN) using HepaRG (AID 2283523)
How it was run: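 Differentiated human HepaRG cells, plated 48 h then switched to serum-free induction medium, were exposed in duplicate for 48 h to eight half-log concentrations up to 100 uM in 0.5% DMSO. PTEN mRNA measured by TaqMan qRT-PCR, normalized to ACTB/GAPDH/POLR2A, bidirectional fit versus DMSO.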

[8] = read-out: solute carrier (SLC22A1), SLC22A1 (gene 6580); experiment: LTEA_HepaRG_SLC22A1: Life Technologies and Expression Analysis (LTEA) Assay for solute carrier (SLC22A1) using HepaRG (AID 2283524)
How it was run: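 Human HepaRG cells were plated 48 h, switched to serum-free induction medium, then exposed in duplicate for 48 h to 8-point half-log series from 100 uM in 0.5% DMSO. SLC22A1 mRNA measured by qRT-PCR, normalized to ACTB/GAPDH/POLR2A, fitted bidirectionally versus DMSO.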

[9] = read-out: Pyruvate Dehydrogenase Kinase 4 (PDK4), PDK4 (gene 5166); experiment: LTEA_HepaRG_PDK4: Life Technologies and Expression Analysis (LTEA) Assay for Pyruvate Dehydrogenase Kinase 4 (PDK4) using HepaRG (AID 2283525)
How it was run: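 Differentiated human HepaRG cells, pre-cultured 48 h, were exposed in duplicate for 48 h in serum-free induction medium to eight half-log concentrations up to 100 uM in 0.5% DMSO. PDK4 mRNA was quantified by qRT-PCR, normalized to ACTB, GAPDH and POLR2A, bidirectional fitting versus DMSO.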

[10] = read-out: NAD(P)H dehydrogenase [quinone] 1 (NQO1), NQO1 (gene 1728); experiment: LTEA_HepaRG_NQO1: Life Technologies and Expression Analysis (LTEA) Assay for NAD(P)H dehydrogenase [quinone] 1 (NQO1) using HepaRG (AID 2283526)
How it was run: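 Differentiated human HepaRG cells in serum-free induction medium, dosed in duplicate for 48 h at 8 half-log concentrations up to 100 uM in 0.5% DMSO. NQO1 mRNA by qRT-PCR normalized to ACTB, GAPDH, POLR2A; bidirectional fit versus DMSO baseline.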

[11] = read-out: Nuclear factor erythroid 2-related factor 2 (Homo sapiens) (UniProt Q16236); experiment: LTEA_HepaRG_NFE2L2: Life Technologies and Expression Analysis (LTEA) Assay for Nuclear factor erythroid 2-related factor 2 (NFE2L2) Transcription Factor using HepaRG (AID 2283527);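 note: TaqMan qRT-PCR transcript level normalised to ACTB GAPDH and POLR2A housekeeping genes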
How it was run: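 Differentiated human HepaRG cells in serum-free induction medium were exposed for 48 h to eight concentrations (top 100 uM, half-log dilutions, 0.5% DMSO), in duplicate. NFE2L2 mRNA was quantified by TaqMan qRT-PCR, normalized to ACTB, GAPDH and POLR2A, with bidirectional fitting versus DMSO.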

[12] = read-out: succinate dehydrogenase complex iron sulfur subunit B (SDHB), SDHB (gene 6390); experiment: LTEA_HepaRG_SDHB: Life Technologies and Expression Analysis (LTEA) Assay for succinate dehydrogenase complex iron sulfur subunit B (SDHB) using HepaRG (AID 2283528)
How it was run: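 HepaRG, 48 h exposure, 8-pt half-log series from 100 uM in 0.5% DMSO, duplicates. Readout: SDHB mRNA by Fluidigm qRT-PCR vs housekeeping genes; bidirectional fit relative to DMSO.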

[13] = read-out: Signal transducer and activator of transcription 3 (Homo sapiens) (UniProt P40763); experiment: LTEA_HepaRG_STAT3: Life Technologies and Expression Analysis (LTEA) Assay for Signal transducer and activator of transcription (STAT3) using HepaRG (AID 2283529)
How it was run: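 Differentiated human HepaRG cells in serum-free induction medium were exposed in duplicate for 48 h to eight half-log concentrations up to 100 uM in 0.5% DMSO. STAT3 mRNA was quantified by TaqMan qRT-PCR, normalized to ACTB, GAPDH and POLR2A, and fitted bidirectionally against DMSO.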

[14] = read-out: solute carrier (SLCO1B1), SLCO1B1 (gene 10599); experiment: LTEA_HepaRG_SLCO1B1: Life Technologies and Expression Analysis (LTEA) Assay for solute carrier (SLCO1B1) using HepaRG (AID 2283530)
How it was run: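 Human HepaRG cultures treated for 48 h with an eight-concentration half-log series topping at 100 uM; SLCO1B1 measured by qRT-PCR and fitted bidirectionally relative to DMSO.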

[15] = read-out: sulfotransferase 2A1 (SULT2A1), SULT2A1 (gene 6822); experiment: LTEA_HepaRG_SULT2A1: Life Technologies and Expression Analysis (LTEA) Assay for sulfotransferase 2A1 (SULT2A1) using HepaRG (AID 2283531)
How it was run: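 Gene-expression endpoint in a human liver cell line: SULT2A1 mRNA change after 48 h chemical treatment, curves fitted in both directions relative to 0.5% DMSO vehicle. Concentrations spanned eight half-log steps from 100 uM.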

[16] = read-out: Transforming Growth Factor (TGFA), TGFA (gene 7039); experiment: LTEA_HepaRG_TGFA: Life Technologies and Expression Analysis (LTEA) Assay for Transforming Growth Factor (TGFA) using HepaRG (AID 2283532)
How it was run: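 Differentiated human HepaRG cells, plated 48 h then switched to serum-free induction medium, were exposed in duplicate for 48 h to 8-point half-log series from 100 uM in 0.5% DMSO. TGFA mRNA measured by qRT-PCR, normalized to ACTB/GAPDH/POLR2A, bidirectional fit versus DMSO.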

[17] = read-out: Transforming Growth Factor (TGFB1), TGFB1 (gene 7040); experiment: LTEA_HepaRG_TGFB1: Life Technologies and Expression Analysis (LTEA) Assay for Transforming Growth Factor (TGFB1) Transporter using HepaRG (AID 2283533)
How it was run: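 Eight-point concentration-response (max 100 uM, half-log) in HepaRG under serum-free induction conditions, 48 h. TGFB1 mRNA by qRT-PCR, housekeeping-normalized.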

TIMP1, TIMP1 (gene 7076) = experiment: LTEA_HepaRG_TIMP1: Life Technologies and Expression Analysis (LTEA) Assay for TIMP1 using HepaRG (AID 2283534);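 note: TaqMan qRT-PCR signal normalized to ACTB GAPDH and POLR2A housekeeping genes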
How it was run: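 TIMP1 induction or repression in HepaRG cells after 48 h chemical exposure (eight concentrations, highest 100 uM), assessed by normalized qRT-PCR with bidirectional fitting to DMSO controls.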

[18] = read-out: Tumor necrosis factor receptor 1 (TNFRSF1A), TNFRSF1A (gene 7132); experiment: LTEA_HepaRG_TNFRSF1A: Life Technologies and Expression Analysis (LTEA) Assay for Tumor necrosis factor receptor 1 (TNFRSF1A) using HepaRG (AID 2283535)
How it was run: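 Assay uses 48 h chemical treatment of differentiated HepaRG monolayers, tested in duplicate at eight concentrations from 100 uM downward in 0.5% DMSO. mRNA is normalized to ACTB, GAPDH and POLR2A, with induction or suppression fitted relative to vehicle.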

Measured: AC50

Chain of Nuclear factor NF-kappa-B p105 subunit (Homo sapiens) (P19838 whole entry, looked up): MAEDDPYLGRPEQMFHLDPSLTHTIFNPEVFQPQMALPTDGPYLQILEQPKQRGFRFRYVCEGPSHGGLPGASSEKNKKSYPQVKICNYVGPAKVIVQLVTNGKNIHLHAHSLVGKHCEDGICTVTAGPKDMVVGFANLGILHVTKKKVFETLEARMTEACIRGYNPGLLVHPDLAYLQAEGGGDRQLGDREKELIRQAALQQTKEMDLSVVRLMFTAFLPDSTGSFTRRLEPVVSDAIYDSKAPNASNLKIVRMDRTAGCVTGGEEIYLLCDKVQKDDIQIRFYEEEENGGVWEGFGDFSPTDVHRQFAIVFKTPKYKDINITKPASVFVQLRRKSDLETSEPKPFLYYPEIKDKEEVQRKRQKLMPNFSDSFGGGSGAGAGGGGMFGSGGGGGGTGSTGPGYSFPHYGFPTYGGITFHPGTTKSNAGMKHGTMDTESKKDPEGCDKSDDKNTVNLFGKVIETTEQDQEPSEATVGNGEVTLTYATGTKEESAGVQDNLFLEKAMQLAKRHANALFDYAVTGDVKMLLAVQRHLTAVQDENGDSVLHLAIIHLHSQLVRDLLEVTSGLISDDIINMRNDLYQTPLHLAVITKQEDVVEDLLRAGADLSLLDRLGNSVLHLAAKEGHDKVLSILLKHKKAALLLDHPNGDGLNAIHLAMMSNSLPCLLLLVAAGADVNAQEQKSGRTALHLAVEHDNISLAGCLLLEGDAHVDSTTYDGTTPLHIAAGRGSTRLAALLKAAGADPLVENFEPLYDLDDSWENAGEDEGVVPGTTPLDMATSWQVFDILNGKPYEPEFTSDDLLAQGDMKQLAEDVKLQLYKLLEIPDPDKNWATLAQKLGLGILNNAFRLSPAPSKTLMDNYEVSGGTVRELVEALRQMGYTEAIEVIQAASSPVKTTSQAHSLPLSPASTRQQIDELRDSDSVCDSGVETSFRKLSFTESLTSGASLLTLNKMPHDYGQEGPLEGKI
Chain of Signal transducer and activator of transcription 3 (Homo sapiens) (P40763 whole entry, looked up): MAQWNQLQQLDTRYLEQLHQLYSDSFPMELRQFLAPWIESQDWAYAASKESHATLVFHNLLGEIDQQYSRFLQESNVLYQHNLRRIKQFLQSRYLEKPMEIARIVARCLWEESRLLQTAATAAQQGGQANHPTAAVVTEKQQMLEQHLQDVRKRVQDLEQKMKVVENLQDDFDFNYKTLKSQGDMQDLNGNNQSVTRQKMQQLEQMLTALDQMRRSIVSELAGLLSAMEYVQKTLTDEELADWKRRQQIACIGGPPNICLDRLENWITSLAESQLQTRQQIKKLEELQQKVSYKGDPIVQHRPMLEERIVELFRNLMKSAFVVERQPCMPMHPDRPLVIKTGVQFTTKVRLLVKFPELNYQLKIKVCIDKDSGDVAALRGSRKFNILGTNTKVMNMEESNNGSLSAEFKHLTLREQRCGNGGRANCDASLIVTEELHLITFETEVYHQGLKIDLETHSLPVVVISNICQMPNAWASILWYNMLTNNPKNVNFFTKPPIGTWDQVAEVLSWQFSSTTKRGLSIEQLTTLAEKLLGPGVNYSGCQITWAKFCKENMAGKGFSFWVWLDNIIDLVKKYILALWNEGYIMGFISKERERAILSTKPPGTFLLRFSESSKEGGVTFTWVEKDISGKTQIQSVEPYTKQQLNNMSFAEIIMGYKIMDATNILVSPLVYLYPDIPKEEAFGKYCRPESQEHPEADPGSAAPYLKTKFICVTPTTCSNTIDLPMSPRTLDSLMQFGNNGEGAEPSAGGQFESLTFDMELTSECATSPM
Chain of Nuclear factor erythroid 2-related factor 2 (Homo sapiens) (Q16236 whole entry, looked up): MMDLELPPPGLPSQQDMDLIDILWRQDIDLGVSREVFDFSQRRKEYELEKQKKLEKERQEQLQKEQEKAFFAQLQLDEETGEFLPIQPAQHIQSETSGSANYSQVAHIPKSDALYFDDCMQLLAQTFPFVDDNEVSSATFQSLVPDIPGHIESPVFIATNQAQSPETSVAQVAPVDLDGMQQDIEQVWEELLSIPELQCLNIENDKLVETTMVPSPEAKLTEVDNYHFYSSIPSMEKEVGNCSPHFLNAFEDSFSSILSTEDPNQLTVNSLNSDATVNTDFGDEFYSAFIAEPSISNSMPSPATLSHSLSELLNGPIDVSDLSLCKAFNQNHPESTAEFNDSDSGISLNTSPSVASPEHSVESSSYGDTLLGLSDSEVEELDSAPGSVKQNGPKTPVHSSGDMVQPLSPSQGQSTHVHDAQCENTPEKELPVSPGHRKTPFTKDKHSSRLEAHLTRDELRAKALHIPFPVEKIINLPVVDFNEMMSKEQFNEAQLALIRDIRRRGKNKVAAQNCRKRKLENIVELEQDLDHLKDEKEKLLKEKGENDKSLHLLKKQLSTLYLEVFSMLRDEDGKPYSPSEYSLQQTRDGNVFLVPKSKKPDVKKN

Oc1ccc(O)cc1
inactive: all assays above

C/C=C/c1ccc(OC)cc1
not listed: [10]
inactive: all other assays above

CC1(C)C(=O)NC(=O)N1CO
not listed: [10]
inactive: all other assays above

O=C(O)c1[nH]n(-c2ccc(S(=O)(=O)O)cc2)c(=O)c1N=Nc1ccc(S(=O)(=O)O)cc1
not listed: [10]
inactive: all other assays above

CSc1ccc(Oc2ccc(S(N)(=O)=O)cc2CN(C)C)cc1C
active: [4] 72.7 µM
not listed: [10]
inactive: all other assays above

C=CCc1ccc(OC)c(OC)c1
active: [7] 0.0454 µM | [14] 0.315 µM | [16] 9.92 µM
not listed: [10]
inactive: all other assays above

O=NO
not listed: [10]
inactive: all other assays above
